The values that follow come from PubChem BioAssay (NCI).

About 79,000 compounds went through this panel and 15% of them were active in at least one assay; those are over-represented in the sample as a whole. Unmarked numbers belong to inactive results. Active and inactive are the calls of the source. No stated cut-off is given here; in the data, active means growth inhibition above about 70%; inactive means the rest.

Test [1] in a line: NCI Yeast Anticancer Drug Screen. Data for the rad50 strain (AID 155).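 Further: 0% = growth of vehicle-only cultures of the same strain.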 The following applies: S. cerevisiae rad50 strain growth inhibition; at 50.0 µM; active compounds read high. The essentials: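 Vehicle-treated cultures provide the reference for the growth inhibition reported for compound-exposed, repair-deficient yeast.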
Test [2] in a line: NCI Yeast Anticancer Drug Screen. Data for the mec2-1 strain (AID 157). The following applies: S. cerevisiae mec2-1 strain, at 50.0 µM, active compounds read high. Summed up:
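mec2-1 yeast strain, carrying an alteration in DNA damage repair or cell cycle control, was exposed to compounds; growth inhibition was measured relative to vehicle-treated controls.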

A short description of test [3]: NCI Yeast Anticancer Drug Screen. Data for the sgs1 mgt1 strain (AID 161).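 Further: 0% = growth of cultures given vehicle only.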 The following applies: S. cerevisiae sgs1 mgt1 strain, at 50.0 µM, active compounds read high. Summed up:
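Growth of a repair-deficient yeast mutant was monitored after compound treatment and expressed as inhibition relative to vehicle-treated cultures.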

Test [4] can be described thus: NCI Yeast Anticancer Drug Screen. Data for the cln2 rad14 strain (AID 165).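 Further: 0% = growth equal to vehicle treated cultures.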 The following applies: S. cerevisiae cln2 rad14 strain, at 50.0 µM, active compounds read high. Summed up:
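Yeast carrying cln2 and rad14 alterations (cell cycle control and DNA damage repair) were exposed to compounds. Growth inhibition was measured against vehicle-treated controls.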

Test [5] is described as follows: NCI Yeast Anticancer Drug Screen. Data for the bub3 strain (AID 167). To be noted: S. cerevisiae bub3 mutant strain, at 50.0 µM, active compounds read high. Summed up: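 Mutant yeast screening strain plus compound; vehicle-treated cultures serve as the 0% inhibition reference.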
A short description of test [6]: NCI Yeast Anticancer Drug Screen. Data for the mlh1 rad18 strain (AID 175). To be noted: S. cerevisiae mlh1 rad18 strain growth inhibition; at 50.0 µM; active compounds read high. The essentials: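 Growth inhibition of the yeast strain was measured after compound exposure and expressed relative to vehicle-treated controls. The strain carries defined defects in DNA damage repair.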

As to `CCCCCOC(=O)c1cccnc1`, the growth inhibition was -8.75% in test [1]; -16.1% in test [2]; -15% in test [3]; -0.2% in test [4]; 0.7% in test [5]; -1.5% in test [6].

Consider `NNC(=O)C(=O)N/N=C(\CCC(=O)Nc1ccc(Cl)cc1)Cc1nc2ccccc2s1`, for which the growth inhibition is 28.2% in test [1]; 28.2% in test [2]; 30.4% in test [3]; 9.65% in test [4]; 12.3% in test [5]; 36.2% in test [6].

For `CCOc1ccc(NC(=O)COc2ccc(Cl)cc2Cl)cc1`, the growth inhibition is 14.9% in test [1]; 22.3% in test [2]; 23.5% in test [3]; 18.4% in test [4]; 26.1% in test [5]; 14.9% in test [6].

Take `O=c1[nH]nc(SCc2ccccc2)c2nncn12`: the growth inhibition is 2.45% in test [1]; 3.1% in test [2]; 6.35% in test [3]; 23.4% in test [4]; 6.55% in test [5]; 20.1% in test [6].

For the compound `O=C(COc1ccccc1)OC1CCCC1`, the growth inhibition is 17.6% in test [1]; -13.4% in test [2]; -9.8% in test [3]; -1.9% in test [4]; -3.05% in test [5]; 4.55% in test [6].

With `O=C(Nc1ccc(F)c([N+](=O)[O-])c1)Nc1cc(C(F)(F)F)ccc1Cl`, the growth inhibition in test [1] is 9.4%; in test [2], 1%; in test [3] it was 0.55%; in test [4], -0.4%; in test [5], -4.65%; in test [6], 24.2%.

Turning to `Nc1cc(F)cc(C(F)(F)F)c1F`, the growth inhibition was 13.5% in test [1]; -32.3% in test [2]; -4.3% in test [3]; -12.2% in test [4]; -5.35% in test [5]; 18.6% in test [6].

For the compound `O=C1c2ccc(O)cc2OC(c2ccc(O)c(O)c2)C1O` (stereo not given), the growth inhibition was 7.6% in test [1]; -7.25% in test [2]; 17.8% in test [3]; 1.85% in test [4]; 6% in test [5]; 6.4% in test [6].

Turning to `CCN(CC)C(=O)C(C(=O)OC)c1ccccc1` (stereo not given), the growth inhibition in test [1] was -4.6%; in test [2], -9.75%; in test [3], 7.8%; in test [4] it was -27.6%; in test [5] it was 10%; in test [6], 7.1%.

Turning to `COC(=O)CCc1nc2ccccc2c(=O)[nH]1`, the growth inhibition was 6.45% in test [1]; 1.05% in test [2]; -6.05% in test [3]; -35.8% in test [4]; -14.9% in test [5]; -12.4% in test [6].

As to `CC(=O)OC1CCC2(C)C(CCC3C2CCC2(C)C3CC3OC(CCC(C)CO)C(C)C32)C1` (stereo not given), the growth inhibition in test [1] was 14.8%; in test [2], 8.55%; in test [3], -0.45%; in test [4] it was 19.6%; in test [5] it was -0.75%; in test [6], 10.1%.

With `CC(C)=NNC(=O)COCC(=O)NN=C(C)C`, the growth inhibition in test [1] was 0.25%; in test [2], -4.45%; in test [3], -1.35%; in test [4], -84.5%; in test [5] it was -22.9%; in test [6] it was 1.35%.

For the compound `CC(=O)OCC(=O)O[C@@H]1[C@H]2[C@@H](OC(=O)c3ccccc3)[C@@H](C)C[C@]2(O)[C@H](OC(C)=O)[C@@]2(C)C(OC(C)=O)[C@]1(OC(C)=O)C[C@H]1C(=O)C(C)(C)C[C@@H]12` (stereo not given in full), the growth inhibition in test [1] is -39.6%; in test [2], -33%; in test [3], -36.5%; in test [4], -28.9%; in test [5], -41.5%; in test [6], -61%.

Turning to `CCCN/C=C1\CC(=O)N(C)C1=O`, the growth inhibition in test [1] is 5.15%; in test [2] it was 8.45%; in test [3] it was 2.5%; in test [4] it was -33.7%; in test [5], 6.4%; in test [6], 11.2%.

In the case of `C=C(/C=C/CCCC)NC(=O)OCc1ccccc1`, the growth inhibition in test [1] was 13.4%; in test [2], 12.4%; in test [3], 8%; in test [4] it was -39.5%; in test [5] it was 1.25%; in test [6], 18.9%.

Consider `O=C(N(Cc1ccccc1)c1ccccc1)C(Cl)(Cl)Cl`, for which the growth inhibition in test [1] is 65.4%; in test [2] it was 76.8% (active); in test [3], 78% (active); in test [4], 30.1%; in test [5], 67%; in test [6] it was 78% (active).

For the compound `O=C(NNC(=S)S)c1ccncc1`, the growth inhibition was 7.5% in test [1]; 2.4% in test [2]; -1.2% in test [3]; -8.95% in test [4]; 11.7% in test [5]; 21.9% in test [6].

For `CSc1nc(C)c2c(n1)N(c1ccc(Cl)cc1)CC2`, the growth inhibition was 1.7% in test [1]; -32.5% in test [2]; -16.5% in test [3]; -35.3% in test [4]; -17.2% in test [5]; -30.4% in test [6].

`COC1OC2COC(c3ccccc3)OC2C2C1N2C(=S)SC` (stereo not given): the growth inhibition was -4.05% in test [1]; 1.7% in test [2]; -2.7% in test [3]; -17.6% in test [4]; -0.75% in test [5]; -0.55% in test [6].

`c1ccc(CSc2nc3ccccc3nc2-c2cccs2)cc1`: the growth inhibition is -48.7% in test [1]; -51.9% in test [2]; -34.5% in test [3]; -1.85% in test [4]; -51.9% in test [5]; -29.8% in test [6].
